Experimental data published in PubChem BioAssay AID489025 (Southern Research Specialized Biocontainment Screening …, 2010).
Screen size: about 2,300 compounds; about 790 (34%) were called active. No rule for the calls is given here. This is one part of the list. Entries with a potency or affinity are not part of this list.

Assay: THP-1 cell cytotoxicity, dose response, cytotoxicity control for non-replicating M. tuberculosis project (AID 489025)
Conditions: THP-1 cell viability; series mostly up to 40 µM; viability: at the top concentration

SMILES	viability
Cc1cccc(N2CCN(Cc3ccc([N+](=O)[O-])o3)CC2)c1C	70.8% (inactive)
CCCCOC(=O)c1ccc(NC(=O)c2nn(C)cc2Br)cc1	85.9% (inactive)
O=C(N/N=C/c1ccc[nH]1)c1ccncc1	123% (inactive)
O=C1NCC(O)=C1C=Nc1ccccc1O	82% (inactive)
Cc1[nH]nc2c1C(c1ccc(-c3ccc(Cl)cc3)o1)C(C#N)=C(N)O2 (stereo unspecified)	86.4% (inactive)
Cc1ccc(NCCC(=O)c2cccs2)cc1Cl	110% (inactive)
CC1(C)CC(=O)C=C(Nc2ccccc2N)C1	123% (inactive)
Nc1ccccc1Nc1ccccc1	85.8% (inactive)
CSCCOC(=O)COc1ccc(/C=N/NC(=O)c2c(Cl)cnn2C)cc1	101% (inactive)
CCOC(=O)CC(NS(=O)(=O)Cc1ccccc1)c1ccc(C)cc1 (stereo unspecified)	70.9% (inactive)
CCCCC1CCC(C(=O)Nc2ccc(S(=O)(=O)Nc3nccs3)cc2)CC1 (stereo unspecified)	71.5% (inactive)
COC(=O)COc1ccc(S(=O)(=O)N2CCCCCC2)cc1	94.7% (inactive)
CC1(C)Oc2ccc(NC(=O)C3COc4ccccc4O3)cc2O1 (stereo unspecified)	96.3% (inactive)
CCc1nnc(NC(=O)c2cc3ccccc3oc2=O)s1	120% (inactive)
CC(C)(C)NC(=O)c1ccc(NC(=O)c2ccccc2-c2ccccc2C(=O)O)cc1	122% (inactive)
COC(=O)COc1ccc2c(=O)c(-c3ccccc3OC)coc2c1	107% (inactive)
O=C(COC(=O)c1cc2ccccc2oc1=O)Nc1ccc(F)cc1F	108% (inactive)
O=C(CCSc1ccc(Cl)cc1)NC1CCCC1	104% (inactive)
CCc1ccc(NC(=O)COc2ccc3c(c2)OCO3)cc1	102% (inactive)
COc1ccc(C(=O)COC(=O)CCC(=O)c2cccs2)cc1	106% (inactive)
Cc1nc(C(=O)Nc2ccccc2)sc1C(=O)Nc1ccccc1	76.8% (inactive)
CC1=CC2=NC(=O)/C(=C\c3ccc(OC(=O)c4ccco4)cc3)C(=N)N2O1	110% (inactive)
CCOC(=O)c1ccc(COC(=O)c2cc3ccccc3oc2=O)o1	104% (inactive)
COc1cccc(OCC(=O)NNC(=O)C(=O)Nc2cccc(C)c2)c1	101% (inactive)
Cc1cccc(OCC(=O)NNC(=O)c2cc3ccccc3oc2=O)c1	115% (inactive)
O=c1oc(-c2ccccc2[N+](=O)[O-])nc2ccccc12	89.1% (inactive)

SMILES	viability
O=C(NC1=NCCS1)c1ccc(-c2ccc(Cl)cc2)o1	81.5% (inactive)
NC(=O)c1ccc(-c2ccc(Br)cc2)o1	98.7% (inactive)
O=C(NNC(=O)c1ccccc1F)c1ccc(-c2ccc(Cl)cc2)o1	103% (inactive)
CCOc1ccc(C(=O)Nc2ccc(N3CCN(C)CC3)cc2)cc1Br	91.3% (inactive)
CC(=O)N1CCN(c2cc3c(cc2F)c(=O)c(C(=O)O)cn3C2CC2)CC1	108% (inactive)
CCCCn1c(O)c(/C=C2/C=CC=N2)c(=O)[nH]c1=O	82.2% (inactive)
COC(=O)C(O)(c1ccc(NC(=S)NC(=O)c2ccccc2)cc1)C(F)(F)F (stereo unspecified)	99.3% (inactive)
CCOC(=O)CCSc1n[nH]c(=S)s1	120% (inactive)
COC(=O)CN(C#N)c1nc(N(C)C)nc(N(C)C)n1	96.9% (inactive)
Cc1ccc2nc3c(c(N)c2c1)CCN3c1ccccc1	85.9% (inactive)
O=C(c1cc([N+](=O)[O-])cc([N+](=O)[O-])c1)N(Cc1nnc(-c2ccccc2Cl)o1)C1CC1	78.9% (inactive)
COc1ccc(C(=O)Nc2ccccc2C(=O)N/N=C/c2ccco2)cc1	94.1% (inactive)
O=C(COc1ccccc1)Nc1ccc(F)cc1	99.4% (inactive)
CCn1cc(/C=N\NC(=O)c2ccc(F)cc2)cn1	109% (inactive)
O=C(COc1ccc2ccccc2c1)N/N=C/c1ccccn1	101% (inactive)
COc1ccc(C2=NC(=O)/C(=C\c3cc(OC)c(OC)c(OC)c3)O2)cc1	122% (inactive)
CSc1nnc(Cc2ccc3c(c2)OCO3)o1	121% (inactive)
Oc1ccccc1-c1nnc(COc2ccccc2)o1	76.9% (inactive)
Cc1ccc(-c2nnc(-c3ccccc3)o2)cc1	103% (inactive)
Cc1cc(C)cc(NC(=O)CCc2ccc(C)o2)c1	84.9% (inactive)
Cn1c(=O)c(Oc2ccc(F)cc2)c(O)c2ccccc21	117% (inactive)
Nc1nnc(SCCCC(=O)c2ccc(Br)cc2)s1	100% (inactive)
CC(C)(C)c1cc(CN2CCC(O)CC2)cc(C(C)(C)C)c1O	108% (inactive)
Cc1cc(C(=O)NNc2cc(Cl)ccc2Cl)no1	102% (inactive)
Cc1ccc(SCCC(=O)OCC(=O)NCC2CCCCC2)cc1	117% (inactive)
Cc1ccccc1OCCC(=O)OCC(=O)NNC(=O)c1cccs1	109% (inactive)

SMILES	viability
O=C(NNc1ccc([N+](=O)[O-])cc1)C1CC1c1ccccc1 (stereo unspecified)	102% (inactive)
Cc1ccc(NC(=O)C2CC2c2ccccc2)cc1 (stereo unspecified)	83.2% (inactive)
O=C(N/N=C/c1cccc2nccnc12)c1ccncc1	82.7% (inactive)
COc1cc(/C=N/NC(=O)c2ccncc2)ccc1OC(=O)c1cccc(F)c1	106% (inactive)
O=C(COC(=O)c1ccc(Br)o1)NC1CCCCC1	117% (inactive)
O=C(N/N=C/C=C/c1cccc([N+](=O)[O-])c1)c1ccncc1	96% (inactive)
COc1cccc(OCCNC(=O)c2cc([N+](=O)[O-])cc([N+](=O)[O-])c2)c1	98.9% (inactive)
O=C(N/N=C/c1ccccn1)c1cccc([N+](=O)[O-])c1	79.6% (inactive)
CC(/C=C/c1cccc([N+](=O)[O-])c1)=N\NC(=O)c1ccncc1	86.4% (inactive)
Cc1ccc(CSCCNC(=O)c2cccc([N+](=O)[O-])c2)cc1	94.1% (inactive)
FC(F)(F)c1ccc(-c2nnc(-c3cccnc3)o2)cc1	108% (inactive)
CC1CCCN(CCSc2ccc(Cl)cc2)C1 (stereo unspecified)	93.1% (inactive)
CCC(C)(C)c1ccc(OCC(=O)Nc2ccncc2)cc1	117% (inactive)
COc1ccc(-n2c3c(cc(C(=O)NNc4ccccc4)c2=O)C(=O)CC(C)(C)C3)cc1	108% (inactive)
Cc1cccc(NC(=O)COC(=O)CCc2c[nH]c3ccccc23)c1	109% (inactive)
Cc1ccc(C(C)C)c(OCC(=O)OCc2c(C)noc2C)c1	106% (inactive)
CCOC(=O)COc1ccc(C(=O)Nc2cccc(Cl)c2C)cc1	108% (inactive)
c1ccc(-c2nnc(SCc3nnc(-c4cccs4)o3)o2)cc1	112% (inactive)
O=C1c2ccccc2CC1Sc1nnc(-c2ccncc2)o1 (stereo unspecified)	111% (inactive)
CCOC(=O)Cc1nc2cc(Cl)ccc2o1	104% (inactive)
CCCCCCOc1ccc(N2C(=O)CC(N3CCN(C(=O)c4ccco4)CC3)C2=O)cc1 (stereo unspecified)	96.9% (inactive)
Cc1ccccc1NC(=O)C1COc2ccccc2O1 (stereo unspecified)	88% (inactive)
O=C(Nc1ccc([N+](=O)[O-])cc1)C1COc2ccccc2O1 (stereo unspecified)	92.3% (inactive)
O=C(Nc1cccc([N+](=O)[O-])c1)C1COc2ccccc2O1 (stereo unspecified)	89.2% (inactive)
COc1ccc(NC(=O)C2COc3ccccc3O2)cc1 (stereo unspecified)	111% (inactive)
CC(C)NC(=O)C1COc2ccccc2O1 (stereo unspecified)	85.2% (inactive)

SMILES	viability
CC(/C=C/c1ccc2c(c1)OCO2)=N/NC(=O)C1COc2ccccc2O1 (stereo unspecified)	89% (inactive)
O=C(Nc1cccc(Cl)c1)C1COc2ccccc2O1 (stereo unspecified)	81% (inactive)
CC(C)(C)c1ccc2c(c1)OC(C(=O)N/N=C\c1ccccn1)CO2 (stereo unspecified)	114% (inactive)
CN1CCC(O)(c2ccccc2)C(C(=O)c2ccccc2)C1 (stereo unspecified)	93.6% (inactive)
COc1cccc(NC(=O)COC(=O)Cc2ccc(Br)cc2)c1	122% (inactive)
COc1ccc(OCCC(=O)OCC(=O)Nc2ccc(Br)cc2)cc1	107% (inactive)
Cn1ccsc1=NC(=O)c1ccccc1F	98.2% (inactive)
Cc1ccccc1C(=O)NNc1ccc([N+](=O)[O-])cc1	112% (inactive)
CC(C)(C)Sc1ccc2nc3c(n2c1)CCCC3	77.6% (inactive)
COc1ccc(N=Cc2nc(-c3ccccc3)oc2OC(C)=O)cc1	103% (inactive)
CCCOc1ccc(N2C(=O)CC(N3CCCC(C(=O)N4CCCC4)C3)C2=O)cc1 (stereo unspecified)	128% (inactive)
Cc1ccc(C2=NN(C)c3nc4ccccc4n3C2)cc1	77.3% (inactive)
COc1cccc(C(=O)OCC(=O)c2ccc(Br)s2)c1OC	112% (inactive)
O=C(COC(=O)c1ccccc1)NC12CC3CC(CC(C3)C1)C2	90.6% (inactive)
C=CCN1C(=O)C2(NNc3ccccc3O2)c2ccccc21 (stereo unspecified)	75.5% (inactive)
O=C(NCCC1=CCCCC1)c1coc(=O)c(Br)c1	107% (inactive)
COc1ccc(C2=Nc3ccccc3OC2)cc1	94.8% (inactive)
Cc1ccc(N2C(=O)CC(Sc3nccc(C)n3)C2=O)cc1 (stereo unspecified)	94.9% (inactive)
COC(=O)c1ccc(Cn2cc(C(F)(F)F)cc([N+](=O)[O-])c2=O)cc1	111% (inactive)
COc1ccc(C(=O)OCn2nnc3ccccc3c2=O)cc1[N+](=O)[O-]	107% (inactive)
Cc1cccc(C)c1NC(=O)COC(=O)CCc1c[nH]c2ccccc12	126% (inactive)
C=C[C@]1(C)C=C2CCC3[C@](C)(CCC[C@@]3(C)C(=O)O)C2CC1 (stereo partly specified)	104% (inactive)
Oc1c(Br)cc(Br)cc1/C=N/c1nccs1	97.5% (inactive)
Cc1nnc(C)n1/N=C/c1cc(Br)cc(Br)c1O	77.9% (inactive)
Cc1ccc(-c2nnc(SCC#CCOC(=O)c3ccco3)o2)cc1	103% (inactive)
CCOC(=O)COc1ccc2c(c1)c(C(=O)OCC)c(C)n2CC	99.8% (inactive)

SMILES	viability
O=C(N/N=C/c1ccc[nH]1)c1cccnc1	119% (inactive)
O=C(Nc1ncccc1O)c1ccc(Oc2ccccc2)cc1	90.7% (inactive)
COC(=O)c1ccc(OCC(=O)c2cccc(OC)c2)cc1	108% (inactive)
O=C(COc1ccc(Cl)cc1)NNC(=O)c1ccccn1	108% (inactive)
COc1ccc(OCC(=O)NNC(=O)c2ccccn2)cc1	104% (inactive)
COc1cccc(NC(=O)c2ccc(C(=O)c3ccccc3)o2)c1	85.4% (inactive)
O=C(Nc1ccccc1N1CCCC1)c1cccc(F)c1	105% (inactive)
CCc1ccc(NC(=O)C(=O)NNC(=O)COc2cccc(OC)c2)cc1	91.4% (inactive)
Brc1ccc(CSc2nnc(-c3ccco3)o2)cc1	85.3% (inactive)
COc1ccc([C@@]2(O)c3c(ccc(CC=C(C)C)c3O)NC(=O)[C@@H]2OC)cc1	95.8% (inactive)
CCCOC(=O)NC1CCS(=O)(=O)C1 (stereo unspecified)	95.1% (inactive)
Cc1ccc(Sc2ccc(C=C3C(=O)N(C)C(=O)N(C)C3=O)o2)cc1	96.4% (inactive)
CCc1ccc(N2C(=O)CC(N3CCC(C(=O)OC)CC3)C2=O)cc1 (stereo unspecified)	109% (inactive)
CCOC(=O)c1c(C)n(C)c2ccc(OC(C)C(=O)OC)cc12 (stereo unspecified)	123% (inactive)
COc1cc(NC(=O)N2CCOCC2)cc(OC)c1	105% (inactive)
O=C(CCN1CCOCC1)c1ccc(Cl)cc1	87.8% (inactive)
Oc1ccc(F)c2cccnc12	87.5% (inactive)
COc1cc(OC)cc(OC(=O)c2ccc3c(=O)n4c(nc3c2)CCC4)c1	100% (inactive)
CCOC(=O)C1(CCc2ccccc2)CCN(Cc2ccccn2)CC1	72.8% (inactive)
COc1ccc(/C=N/NC(=O)c2ccncc2)cc1CN1CCOCC1	112% (inactive)
COc1ccc(CN2CCC(C(=O)Nc3ccc(Oc4cccnc4)cc3)CC2)c(C)c1C	81.3% (inactive)
O=C(COc1c(Br)cc(Br)c2cccnc12)N1CCCCC1	79.9% (inactive)
